Key:
[1] = target: Serine/threonine-protein kinase 26 (Homo sapiens) (UniProt Q9P289); details: at 1 µM;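 further: mean inhibition of MST4 kinase activity, reported from the GSK PKIS inhibitor-set screening panel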
[2] = target: Serine/threonine-protein kinase PAK 1 (Homo sapiens) (UniProt Q13153); details: at 0.1 µM
[3] = target: Serine/threonine-protein kinase PAK 1 (Homo sapiens) (UniProt Q13153); details: at 1 µM
[4] = target: Serine/threonine-protein kinase PAK 2 (Homo sapiens) (UniProt Q13177); details: at 0.1 µM
[5] = target: Serine/threonine-protein kinase PAK 2 (Homo sapiens) (UniProt Q13177); details: at 1 µM
[6] = target: Serine/threonine-protein kinase PAK 3 (Homo sapiens) (UniProt O75914); details: at 0.1 µM
[7] = target: Serine/threonine-protein kinase PAK 3 (Homo sapiens) (UniProt O75914); details: at 1 µM
[8] = target: Serine/threonine-protein kinase PAK 5 (Homo sapiens) (UniProt Q9P286); details: at 0.1 µM
[9] = target: Serine/threonine-protein kinase PAK 5 (Homo sapiens) (UniProt Q9P286); details: at 1 µM
[10] = target: Serine/threonine-protein kinase PAK 6 (Homo sapiens) (UniProt Q9NQU5); details: at 0.1 µM;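 further: mean PAK6 inhibition reported from the GSK PKIS screen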
Chain of Serine/threonine-protein kinase PAK 6 (Homo sapiens) (Q9NQU5 whole entry, looked up): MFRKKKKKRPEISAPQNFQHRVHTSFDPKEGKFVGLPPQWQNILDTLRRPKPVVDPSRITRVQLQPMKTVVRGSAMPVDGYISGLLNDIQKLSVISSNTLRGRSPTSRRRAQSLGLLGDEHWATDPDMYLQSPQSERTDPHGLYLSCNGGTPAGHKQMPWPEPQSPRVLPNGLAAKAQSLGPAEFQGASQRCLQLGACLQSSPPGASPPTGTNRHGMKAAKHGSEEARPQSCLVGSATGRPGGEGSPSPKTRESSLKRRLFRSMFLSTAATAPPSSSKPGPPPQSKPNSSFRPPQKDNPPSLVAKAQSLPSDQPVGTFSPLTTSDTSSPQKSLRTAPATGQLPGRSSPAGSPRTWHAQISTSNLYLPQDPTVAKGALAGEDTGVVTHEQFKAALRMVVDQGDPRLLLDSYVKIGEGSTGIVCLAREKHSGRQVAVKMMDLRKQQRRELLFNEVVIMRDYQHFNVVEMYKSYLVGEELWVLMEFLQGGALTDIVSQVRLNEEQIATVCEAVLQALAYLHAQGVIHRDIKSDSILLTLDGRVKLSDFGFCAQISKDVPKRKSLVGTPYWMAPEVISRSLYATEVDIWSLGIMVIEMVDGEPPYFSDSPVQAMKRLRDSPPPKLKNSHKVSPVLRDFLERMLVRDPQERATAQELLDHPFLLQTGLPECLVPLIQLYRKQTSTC

Chain of Serine/threonine-protein kinase PAK 2 (Homo sapiens) (Q13177 whole entry): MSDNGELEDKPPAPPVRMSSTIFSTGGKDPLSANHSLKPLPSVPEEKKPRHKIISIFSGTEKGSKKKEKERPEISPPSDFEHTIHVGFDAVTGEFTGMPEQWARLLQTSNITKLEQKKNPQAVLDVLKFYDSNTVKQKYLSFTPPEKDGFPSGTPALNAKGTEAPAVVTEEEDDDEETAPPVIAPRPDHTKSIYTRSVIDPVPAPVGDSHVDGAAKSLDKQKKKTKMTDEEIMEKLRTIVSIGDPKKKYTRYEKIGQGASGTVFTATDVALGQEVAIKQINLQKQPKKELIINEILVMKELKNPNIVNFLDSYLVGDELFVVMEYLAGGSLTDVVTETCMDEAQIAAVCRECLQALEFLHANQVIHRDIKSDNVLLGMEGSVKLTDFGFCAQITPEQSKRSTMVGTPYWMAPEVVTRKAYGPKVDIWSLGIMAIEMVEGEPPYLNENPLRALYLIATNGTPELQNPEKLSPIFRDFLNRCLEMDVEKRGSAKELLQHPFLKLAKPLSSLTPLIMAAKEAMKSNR
Chain of Serine/threonine-protein kinase PAK 3 (Homo sapiens) (O75914 whole entry, looked up): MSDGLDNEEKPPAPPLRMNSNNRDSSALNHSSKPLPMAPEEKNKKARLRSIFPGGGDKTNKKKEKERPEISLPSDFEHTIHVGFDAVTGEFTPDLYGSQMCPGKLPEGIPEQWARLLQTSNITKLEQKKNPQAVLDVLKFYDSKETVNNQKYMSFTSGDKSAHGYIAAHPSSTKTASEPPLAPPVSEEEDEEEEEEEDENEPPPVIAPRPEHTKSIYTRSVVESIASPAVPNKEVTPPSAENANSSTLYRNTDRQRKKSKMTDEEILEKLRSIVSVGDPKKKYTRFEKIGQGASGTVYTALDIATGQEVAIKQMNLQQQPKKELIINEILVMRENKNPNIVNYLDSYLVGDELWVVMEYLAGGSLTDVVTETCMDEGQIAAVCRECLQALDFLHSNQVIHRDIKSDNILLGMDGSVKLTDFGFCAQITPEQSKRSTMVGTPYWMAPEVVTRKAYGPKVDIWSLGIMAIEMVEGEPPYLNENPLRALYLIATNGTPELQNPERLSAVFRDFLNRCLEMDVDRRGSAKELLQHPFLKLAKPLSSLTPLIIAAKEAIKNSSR
Chain of Serine/threonine-protein kinase PAK 5 (Homo sapiens) (Q9P286 whole entry, looked up): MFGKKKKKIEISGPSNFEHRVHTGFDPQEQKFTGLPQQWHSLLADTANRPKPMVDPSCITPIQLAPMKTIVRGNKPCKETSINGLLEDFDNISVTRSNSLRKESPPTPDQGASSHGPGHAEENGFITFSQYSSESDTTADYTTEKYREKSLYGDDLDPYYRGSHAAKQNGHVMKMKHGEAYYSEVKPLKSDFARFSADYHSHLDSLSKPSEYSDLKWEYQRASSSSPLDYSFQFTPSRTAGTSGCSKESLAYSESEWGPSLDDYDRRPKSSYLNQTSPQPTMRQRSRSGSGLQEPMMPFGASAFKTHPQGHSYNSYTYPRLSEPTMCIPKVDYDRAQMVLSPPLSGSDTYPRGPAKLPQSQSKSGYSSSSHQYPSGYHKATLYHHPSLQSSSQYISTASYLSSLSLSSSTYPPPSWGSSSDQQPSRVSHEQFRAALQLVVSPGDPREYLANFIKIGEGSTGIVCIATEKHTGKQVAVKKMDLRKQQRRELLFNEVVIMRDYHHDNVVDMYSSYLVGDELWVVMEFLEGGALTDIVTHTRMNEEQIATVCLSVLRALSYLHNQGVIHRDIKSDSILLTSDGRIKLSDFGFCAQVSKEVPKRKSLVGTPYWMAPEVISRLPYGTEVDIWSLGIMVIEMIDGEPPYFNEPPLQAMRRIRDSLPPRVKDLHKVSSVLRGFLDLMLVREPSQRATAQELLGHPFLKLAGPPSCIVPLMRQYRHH
Chain of Serine/threonine-protein kinase PAK 1 (Homo sapiens) (Q13153 whole entry): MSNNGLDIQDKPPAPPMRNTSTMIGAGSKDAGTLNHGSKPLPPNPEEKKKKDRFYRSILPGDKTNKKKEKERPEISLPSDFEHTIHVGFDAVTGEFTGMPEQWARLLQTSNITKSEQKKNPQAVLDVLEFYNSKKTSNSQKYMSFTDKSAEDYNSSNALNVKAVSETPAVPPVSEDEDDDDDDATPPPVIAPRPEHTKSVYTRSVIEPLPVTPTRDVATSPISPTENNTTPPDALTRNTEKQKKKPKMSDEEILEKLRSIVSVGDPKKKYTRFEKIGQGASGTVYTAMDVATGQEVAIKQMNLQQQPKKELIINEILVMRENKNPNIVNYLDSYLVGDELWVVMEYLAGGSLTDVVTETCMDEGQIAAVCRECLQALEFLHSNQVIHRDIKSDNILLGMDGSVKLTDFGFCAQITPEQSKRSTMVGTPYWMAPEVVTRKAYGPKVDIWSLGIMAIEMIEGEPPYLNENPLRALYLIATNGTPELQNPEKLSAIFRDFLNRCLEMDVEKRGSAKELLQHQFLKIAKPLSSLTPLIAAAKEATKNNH
Chain of Serine/threonine-protein kinase 26 (Homo sapiens) (Q9P289 2-416 limits assumed): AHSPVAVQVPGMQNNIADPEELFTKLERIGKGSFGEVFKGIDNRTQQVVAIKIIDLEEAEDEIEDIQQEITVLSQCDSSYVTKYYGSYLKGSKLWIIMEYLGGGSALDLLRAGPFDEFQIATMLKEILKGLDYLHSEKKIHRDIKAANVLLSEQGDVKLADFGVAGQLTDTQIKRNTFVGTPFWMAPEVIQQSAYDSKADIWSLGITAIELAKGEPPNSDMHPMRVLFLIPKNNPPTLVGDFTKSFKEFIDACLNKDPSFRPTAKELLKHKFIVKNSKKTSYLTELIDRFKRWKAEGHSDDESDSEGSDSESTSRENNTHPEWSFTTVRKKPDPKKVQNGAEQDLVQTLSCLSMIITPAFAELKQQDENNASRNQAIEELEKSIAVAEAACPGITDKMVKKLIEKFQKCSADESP

| Compound | inhibition [1] [%] | inhibition [2] [%] | inhibition [3] [%] | inhibition [4] [%] | inhibition [5] [%] | inhibition [6] [%] | inhibition [7] [%] | inhibition [8] [%] | inhibition [9] [%] | inhibition [10] [%] |
| --- | --- | --- | --- | --- | --- | --- | --- | --- | --- | --- |
| CCn1c(-c2nonc2N)nc2c(C#CCN)ncc(OCCCN)c21 | 2.79 | -1.61 | 2.32 | -1.05 | -1.34 | -1.06 | -0.65 | 3.08 | 3.52 | 17 |
| NC(=O)c1sc(-n2cnc3cc(C(F)(F)F)ccc32)cc1OCc1ccccc1Br | 3.19 | 1.15 | 2.03 | -0.71 | -1.57 | 1.59 | 0.61 | 1.54 | 0.39 | 3.56 |
| NS(=O)(=O)c1ccc(N/C=C2\C(=O)Nc3ccc4ncsc4c32)cc1 | 74.5 | 4.98 | 7.33 | 1.87 | 2.66 | 5.48 | 5.62 | 2.66 | 4.51 | -9.73 |
| Cc1cc(-c2ccco2)cc(C)c1/C=C/c1cncc(-c2nn[nH]n2)c1 | 11.6 | 1.26 | 2.13 | -1.09 | -0.44 | 0.76 | 0.92 | -7.1 | -2.25 | 5.79 |
| NS(=O)(=O)c1ccc(-c2ccc3c(NC(=O)C4CC4)n[nH]c3c2)cc1 | -2.58 | 6.54 | 2.13 | 1.52 | 2.07 | 2.48 | 4.17 | 1.07 | 2.99 | 7.47 |
| CCn1c(-c2nonc2N)nc2c(C#CC(C)(C)O)nc(O[C@@H](CN)c3ccccc3)cc21 | 10.8 | 0.39 | 14 | 7.41 | 48.9 | -0.59 | 15.6 | 49.1 | 62.2 | 59.9 |
| COc1cc(C=NNc2ncnc3c2cnn3Cc2ccccc2)ccc1O | 2.28 | 0.64 | -2.75 | -2.02 | -0.63 | -5.99 | -4.57 | – | -5.56 | -0.81 |
| CCn1c(-c2nonc2N)nc2c(C#CC(C)(C)O)ncc(OC[C@@H]3CCCN3)c21 | -0.64 | -0.64 | 7.58 | 1.99 | 16.6 | 0.61 | 4.06 | 12.6 | 49.8 | 19.1 |
| Fc1ccc(-c2ncn(C3CCNCC3)c2-c2ccnc(Oc3ccccc3)n2)cc1 | 0.32 | 3.79 | 1.88 | 0.54 | 1.48 | 1.85 | 3.31 | 2.66 | 2.03 | -8.85 |
| COc1cc2c(cc1Nc1nc(Nc3ccsc3C(N)=O)c3cc[nH]c3n1)N(C(=O)CN(C)C)CCC2 | 0.17 | -0.61 | 0.73 | 1.88 | 2.11 | 3.92 | 7.24 | -1 | -3.49 | 4.98 |
| COc1cccc(-n2ncc3c(N/N=C/c4ccncc4)ncnc32)c1 | 7.18 | 5.78 | 7.75 | 3.04 | 2.37 | 5.73 | 5.78 | 0.19 | 6.09 | -2.81 |
| COc1cccc(COc2cc(-n3cnc4ccccc43)sc2C(N)=O)c1 | -1.08 | 0.1 | 2.97 | 0.38 | 0.1 | 0.88 | 1.18 | -2.95 | -5.64 | 1.2 |
| Nc1nonc1-c1nc2cnccc2n1C1CCCCC1 | 3.95 | -0.52 | -1.25 | -2.06 | -1.54 | -3.57 | -2.19 | -7.66 | -4.63 | -0.28 |
| CCn1c(-c2nonc2N)nc2c(C#CC(C)(C)O)ncc(OCC3CCNCC3)c21 | 3.31 | 5.46 | 7.18 | 2.42 | 12.7 | 5.37 | 7.15 | 48.8 | 76 | 19.2 |
